In all, about 5,500 compounds went through this assay and about 2,000 (36%) were called active. Inconclusive results (about 18%) are left out. The list shows a part of the results. A number with no mark means an inactive call. Cut-off read from the data, not from the text of the source: active = normalized growth mostly below about 0.91 (no sharp cut-off); inconclusive = no clear call, values can overlap the other calls; inactive = mostly above about 0.92.
Experiment: chemical genetic growth profiling, strain panel (AID 1159580);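 note: tested at 20 µM; growth read once vehicle control cultures reached saturation at 30 °C; 1 = growth at the plate median or of vehicle wells; lower values mean less growth of the strain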
Conditions: S. cerevisiae deletion strains, growth OD

With CN(CCC(N)CC(=O)N[C@H]1C=CC(n2ccc(N)nc2=O)O[C@@H]1C(=O)O)C(=N)N (some centres not stated) the normalized growth (locus YAL021C, strain ccr4, hits give low values) was 0.406 (active), the normalized growth (locus YAL026C, strain drs2, hits give low values) was 0.953 and the normalized growth (locus YAL030W, strain snc1, hits give low values) was 0.93. For the same molecule, the normalized growth (locus YBL061C, strain skt5, hits give low values) was 0.938, the normalized growth (locus YBR009C, strain hhf1, hits give low values) was 0.895 (active) and the normalized growth (locus YBR023C, strain chs3, hits give low values) was 0.944. For the same molecule, the normalized growth (locus YBR171W, strain sec66, hits give low values) was 0.963, the normalized growth (locus YBR231C, strain swc5, hits give low values) was 0.976 and the normalized growth (locus YBR279W, strain paf1, hits give low values) was 0.916 (active). For the same molecule, the normalized growth (locus YCL011C, strain gbp2, hits give low values) was 0.935, the normalized growth (locus YCL016C, strain dcc1, hits give low values) was 0.947 and the normalized growth (locus YCL061C, strain MRC1, hits give low values) was 0.899 (active). For the same molecule, the normalized growth (locus YCL069W, strain vba3, hits give low values) was 0.942, the normalized growth (locus YCR088W, strain abp1, hits give low values) was 0.962 and the normalized growth (locus YDL005C, strain med2, hits give low values) was 0.111 (active). The normalized growth (locus YDL040C, strain nat1, hits give low values) was 0.983, the normalized growth (locus YDR001C, strain nth1, hits give low values) was 0.965 and the normalized growth (locus YDR069C, strain doa4, hits give low values) was 0.494 (active). For the same molecule, the normalized growth (locus YDR137W, strain rgp1, hits give low values) was 0.852, the normalized growth (locus YDR159W, strain sac3, hits give low values) was 0.659 (active) and the normalized growth (locus YDR195W, strain ref2) was 0.603 (active). For the same molecule, the normalized growth (locus YDR297W, strain sur2, hits give low values) was 0.941, the normalized growth (locus YDR334W, strain swr1, hits give low values) was 0.917 and the normalized growth (locus YDR335W, strain msn5, hits give low values) was 0.626 (active). For the same molecule, the normalized growth (locus YDR392W, strain spt3, hits give low values) was 0.262 (active), the normalized growth (locus YEL003W, strain gim4, hits give low values) was 0.919 and the normalized growth (locus YEL037C, strain rad23, hits give low values) was 0.963. The normalized growth (locus YEL061C, strain CIN8 (second series), hits give low values) was 0.952, the normalized growth (locus YER015W, strain faa2, hits give low values) was 0.917 (active) and the normalized growth (locus YER016W, strain bim1, hits give low values) was 0.976. For the same molecule, the normalized growth (locus YER111C, strain swi4, hits give low values) was 0.793 (active), the normalized growth (locus YER155C, strain BEM2 (second series), hits give low values) was 0.826 (active) and the normalized growth (locus YFR010W, strain ubp6, hits give low values) was 0.725 (active). The normalized growth (locus YGL167C, strain pmr1, hits give low values) was 0.998, the normalized growth (locus YGL173C, strain kem1, hits give low values) was 0.124 (active) and the normalized growth (locus YGL227W, strain vid30, hits give low values) was 0.98. The normalized growth (locus YGL240W, strain doc1, hits give low values) was 0.31 (active), the normalized growth (locus YGL253W, strain hxk2, hits give low values) was 0.942 and the normalized growth (locus YHR013C, strain ard1, hits give low values) was 0.929. For the same molecule, the normalized growth (locus YHR027C, strain rpn1, hits give low values) was 0.814 (active), the normalized growth (locus YHR030C, strain SLT2, hits give low values) was 0.9 and the normalized growth (locus YHR079C, strain IRE1, hits give low values) was 0.924. The normalized growth (locus YHR142W, strain chs7, hits give low values) was 0.846 (active), the normalized growth (locus YJL092W, strain hpr5, hits give low values) was 0.913 (active) and the normalized growth (locus YJL095W, strain BCK1 (second series), hits give low values) was 0.891 (active). The normalized growth (locus YJL095W, strain BCK1, hits give low values) was 0.934, the normalized growth (locus YJL115W, strain asf1, hits give low values) was 0.725 (active) and the normalized growth (locus YJL129C, strain trk1, hits give low values) was 0.637 (active). The normalized growth (locus YJL154C, strain vps35, hits give low values) was 0.898 (active), the normalized growth (locus YJL164C, strain tpk1, hits give low values) was 0.888 (active) and the normalized growth (locus YJL166W, strain qcr8, hits give low values) was 0.891 (active). The normalized growth (locus YJL187C, strain SWE1, hits give low values) was 0.872 (active), the normalized growth (locus YJR066W, strain TOR1, hits give low values) was 0.814 (active) and the normalized growth (locus YKL160W, strain elf1, hits give low values) was 0.887 (active). For the same molecule, the normalized growth (locus YKR026C, strain gcn3, hits give low values) was 0.965, the normalized growth (locus YKR091W, strain srl3, hits give low values) was 0.986 and the normalized growth (locus YLL001W, strain dnm1, hits give low values) was 0.923. The normalized growth (locus YLL026W, hits give low values) was 0.934, the normalized growth (locus YLL041C, strain sdh2, hits give low values) was 0.946 and the normalized growth (locus YLR027C, strain aat2, hits give low values) was 0.872 (active). For the same molecule, the normalized growth (locus YLR113W, strain HOG1, hits give low values) was 0.958, the normalized growth (locus YLR221C, strain rsa3, hits give low values) was 0.871 (active) and the normalized growth (locus YLR258W, strain gsy2, hits give low values) was 0.922. The normalized growth (locus YLR262C, strain YPT6 (second series), hits give low values) was 0.904, the normalized growth (locus YLR320W, strain mms22, hits give low values) was 0.957 and the normalized growth (locus YLR342W, strain FKS1, hits give low values) was 0.943. The normalized growth (locus YLR357W, strain rsc2, hits give low values) was 0.31 (active), the normalized growth (locus YLR370C, strain arc18, hits give low values) was 0.478 (active) and the normalized growth (locus YLR384C, strain iki3, hits give low values) was 0.692 (active). For the same molecule, the normalized growth (locus YML120C, strain ndi1, hits give low values) was 0.888 (active), the normalized growth (locus YMR058W, strain fet3, hits give low values) was 0.885 (active) and the normalized growth (locus YMR125W, strain sto1, hits give low values) was 0.686 (active). The normalized growth (locus YMR129W, hits give low values) was 0.949, the normalized growth (locus YMR205C, strain PFK2, hits give low values) was 1 and the normalized growth (locus YMR231W, strain pep5, hits give low values) was 0.734 (active). For the same molecule, the normalized growth (locus YNL071W, strain lat1, hits give low values) was 0.89 (active), the normalized growth (locus YNL183C, strain NPR1, hits give low values) was 0.881 and the normalized growth (locus YNL209W, strain ssb2, hits give low values) was 0.796 (active). For the same molecule, the normalized growth (locus YNL248C, strain rpa49, hits give low values) was 0.73 (active), the normalized growth (locus YNL322C, strain KRE1 (second series), hits give low values) was 0.942 and the normalized growth (locus YNR049C, strain mso1, hits give low values) was 0.94. The normalized growth (locus YOR001W, strain rrp6, hits give low values) was 0.793 (active), the normalized growth (locus YOR070C, strain gyp1, hits give low values) was 0.962 and the normalized growth (locus YOR080W, strain dia2, hits give low values) was 0.776 (active). For the same molecule, the normalized growth (locus YOR083W, strain WHI5, hits give low values) was 0.923, the normalized growth (locus YOR106W, strain vam3, hits give low values) was 0.699 (active) and the normalized growth (locus YOR231W, strain MKK1, hits give low values) was 0.87. For the same molecule, the normalized growth (locus YOR265W, strain rbl2, hits give low values) was 0.966, the normalized growth (locus YOR270C, strain vph1, hits give low values) was 0.781 and the normalized growth (locus YOR290C, strain snf2, hits give low values) was 0.875. For the same molecule, the normalized growth (locus YPL051W, strain arl3, hits give low values) was 0.869 (active), the normalized growth (locus YPL078C, strain atp4, hits give low values) was 0.826 (active) and the normalized growth (locus YPL106C, strain sse1, hits give low values) was 0.356 (active). For the same molecule, the normalized growth (locus YPL240C, strain hsp82, hits give low values) was 0.924 (active) and the normalized growth (locus YPL256C, strain CLN2, hits give low values) was 0.901.

Molecule Nc1ccn([C@@H]2O[C@H](CO)[C@@H](O)C2O)c(=O)n1 (some centres not stated) has a normalized growth (locus YAL013W, strain DEP1, hits give low values) of 0.982, a normalized growth (locus YAL040C, strain CLN3, hits give low values) of 1.03 and a normalized growth (locus YDR363W, strain ESC2, hits give low values) of 0.981. For the same molecule, the normalized growth (locus YER002W, strain NOP16, hits give low values) was 1, the normalized growth (locus YNL128W, strain TEP1, hits give low values) was 0.967 and the normalized growth (locus YNL175C, strain NOP13, hits give low values) was 0.987. The normalized growth (locus YNL197C, strain WHI3, hits give low values) was 0.976, the normalized growth (locus YNL224C, strain SQS1, hits give low values) was 0.983 and the normalized growth (locus YNL322C, strain KRE1, hits give low values) was 1. It also gave a normalized growth (locus YOR083W, strain WHI5 (second series), hits give low values) of 1.05, a normalized growth (locus YPL055C, strain LGE1, hits give low values) of 0.99 and a normalized growth (locus YPL241C, strain CIN2, hits give low values) of 0.996.

Source: PubChem BioAssay AID1159580 (chemical genetic matrix, 2015)
